Experimental data: PubChem BioAssay (NCI)
Compounds without any hit were thinned out: in the full panel of roughly 79,000, 15% have a hit. Rule as the data show it: active = growth inhibition above about 70%; inactive = the rest. Where a SMILES comes first, the peptide text is derived from it. [ ]: non-standard residue; d: D form. ξ: configuration not given here. ξPhe(4-N(CH2CH2Cl)2) = NC(Cc1ccc(N(CCCl)CCCl)cc1)C(=O)O

Key:
[1] = NCI Yeast Anticancer Drug Screen. Data for the rad50 strain (AID 155);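 also: 0% = growth of vehicle-only cultures of the same strain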; details: S. cerevisiae rad50 strain growth inhibition; at 50.0 µM; stronger effect = higher value
Summary of the method: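 DNA repair mutant yeast, compound exposure, growth read-out; inhibition is taken relative to vehicle.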

[2] = NCI Yeast Anticancer Drug Screen. Data for the mec2-1 strain (AID 157); details: S. cerevisiae mec2-1 strain, at 50.0 µM, stronger effect = higher value
Summary of the method: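 Yeast mec2-1 mutant treated with compound. Readout: growth inhibition vs vehicle controls.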

[3] = NCI Yeast Anticancer Drug Screen. Data for the sgs1 mgt1 strain (AID 161);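 also: 0% = growth of cultures given vehicle only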; details: S. cerevisiae sgs1 mgt1 strain, at 50.0 µM, stronger effect = higher value
Summary of the method: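 Inhibition of yeast growth, normalised to vehicle-treated controls, is reported for a strain bearing genetic alterations in DNA damage repair.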

[4] = NCI Yeast Anticancer Drug Screen. Data for the cln2 rad14 strain (AID 165);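 also: 0% = growth equal to vehicle treated cultures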; details: S. cerevisiae cln2 rad14 strain, at 50.0 µM, stronger effect = higher value
Summary of the method: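 cln2 rad14 yeast strain; compound exposure; growth inhibition read vs vehicle controls.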

[5] = NCI Yeast Anticancer Drug Screen. Data for the bub3 strain (AID 167); details: S. cerevisiae bub3 mutant strain, at 50.0 µM, stronger effect = higher value
Summary of the method: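 In this screen, a yeast mutant lacking normal mitotic checkpoint function is challenged with compound. Relative growth versus vehicle gives the inhibition value.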

[6] = NCI Yeast Anticancer Drug Screen. Data for the mlh1 rad18 strain (AID 175); details: S. cerevisiae mlh1 rad18 strain growth inhibition; at 50.0 µM; stronger effect = higher value
Summary of the method: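 Yeast w/ defined DNA-repair lesions; compound exposure; growth vs vehicle controls → % inhibition.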

Measured: growth inhibition

[Se]=P(NC1CCCCC1)(NC1CCCCC1)NC1CCCCC1
inactive: [1] 14.5% | [2] -0.9% | [3] 2% | [4] 5.1% | [5] 3.25% | [6] 17.9%

CN1C2CCC1[C@@H](COC(=O)c1ccccc1)[C@@H](O)C2 (stereo partly specified)
inactive: [1] -9.15% | [2] -14.6% | [3] -15.6% | [4] -27.4% | [5] -3.55% | [6] -61%

Cc1cc(N)ccc1N
inactive: [1] 7.15% | [2] 11.2% | [3] 14.2% | [4] 4.25% | [5] -6% | [6] -2.9%

CS/C([S-])=N/N=C\c1ccccn1.CS/C([S-])=N/N=C\c1ccccn1.[Ni+2]
inactive: [1] 14.7% | [2] -6.75% | [3] 17.2% | [4] -35.4% | [5] 2.45% | [6] -0.45%

CC1CN=C(Nc2ccc(F)cc2F)S1 (stereo unspecified)
inactive: [1] -9.1% | [2] -8.6% | [3] -65.7% | [4] -24.4% | [5] 12.5% | [6] -36.6%

N#CN
inactive: [1] -9.55% | [2] -17.2% | [3] 22.1% | [4] -16.1% | [5] -13.2% | [6] -5.8%

CC1CN1C(=O)NCCCCCCNC(=O)N1CC1C (stereo unspecified)
inactive: [1] -17.7% | [2] -0.2% | [3] -2.95% | [4] -38.7% | [5] -5.55% | [6] -28.6%

O=C(c1ccccc1)c1c(CC(O)c2ccccc2)n(C(=O)c2ccccc2)c2ccccc12 (stereo unspecified)
inactive: [1] 10.6% | [2] -20.1% | [3] -14.3% | [4] -67.2% | [5] -22.9% | [6] -13.9%

O=C1NC(=S)NC(=O)C1=Cc1ccco1
inactive: [1] -4.55% | [2] -19.9% | [3] -17% | [4] 27.6% | [5] -11.2% | [6] -19.6%

COc1ccc(OP2OCC(C)O2)cc1 (stereo unspecified)
inactive: [1] -1.1% | [2] -46.8% | [3] -10.4% | [4] -30% | [5] -2.6% | [6] 2.5%

CC(C)CCON=O
inactive: [1] -11.3% | [2] -9.4% | [3] -28.2% | [4] -9.05% | [5] -13.1% | [6] -35.6%

Cc1ccc2c3c(c(=O)oc2c1)[C@H](C)C[C@@](C)(CO)O3
inactive: [1] -8.35% | [2] 1.9% | [3] 9.8% | [4] -5.4% | [5] 3.7% | [6] -7.35%

COC(=O)CCc1ccc(NP(=O)(Oc2ccccc2)N(CCCl)CCCl)cc1 (stereo unspecified)
inactive: [1] 13.3% | [2] 20.2% | [3] 23.4% | [4] 35.8% | [5] 12.2% | [6] -8.55%

c1ccc(C(c2ccccc2)C2CCNCC2)cc1
inactive: [1] 29.1% | [2] 6.8% | [3] 3.2% | [4] 16.2% | [5] 32.6% | [6] 2.85%

N#CCc1ccc(O)cc1
inactive: [1] 1.25% | [2] 6.75% | [3] -20.8% | [4] -5.1% | [5] -4.7% | [6] 14%

CCOC(=O)CN(Cc1ccccc1)Cc1c(C(=O)c2ccccc2)c2ccccc2n1C(=O)c1ccccc1
inactive: [1] 3.75% | [2] -11.8% | [3] -10.9% | [4] -75.2% | [5] -16.6% | [6] -18.6%

CCC1(CCBr)C(=O)NC(=O)NC1=O
inactive: [1] -33.6% | [2] 3.35% | [3] 11.8% | [4] -34.5% | [5] 21.6% | [6] 2.3%

COc1ccc2c(c1)C1(C=N2)CCN(C(C)=O)CC1
inactive: [1] 3.25% | [2] -17.1% | [3] -16.4% | [4] 17.1% | [5] -9.75% | [6] -24.8%

OCCSCSCCO
inactive: [1] -5.8% | [2] -8.8% | [3] 5.8% | [4] 10.2% | [5] -2.8% | [6] 0.8%

Cc1ccc(C(=O)Nc2ccc(CP(=O)(O)O)cc2)cc1NC(=O)Nc1cc(C(=O)Nc2ccc(CP(=O)(O)O)cc2)ccc1C
inactive: [1] 3.55% | [2] -10.6% | [3] -30.1% | [4] 11.9% | [5] -29.1% | [6] 7.45%

N/C(=N\NS(=O)(=O)c1ccccc1)N[N+](=O)[O-]
inactive: [1] -3.1% | [2] 21.7% | [3] 7.05% | [4] -8.55% | [5] 24.2% | [6] 7.25%

CC(=O)c1ccc(Br)cc1
inactive: [1] 2% | [2] -5.5% | [3] -0.65% | [4] 8.7% | [5] 5.75% | [6] 1%

CC(CCOc1ccc2ccc(=O)oc2c1)C1=CC(=O)C(C)(C)O1 (stereo unspecified)
inactive: [1] -6.1% | [2] -8.3% | [3] 21.1% | [4] 0.05% | [5] -7.25% | [6] -44.1%

CC(=O)Nc1ccc2c(c1)C(=O)c1cc(NC(C)=O)ccc1-2
inactive: [1] 24.4% | [2] -10.1% | [3] -13.6% | [4] 1.55% | [5] -2.75% | [6] -7.5%

C[C@]12CC[C@@H]3C4=CC(=O)CC[C@@H]4CC[C@H]3[C@@H]1CC[C@@H]2O
inactive: [1] -4.3% | [2] -12.1% | [3] 5.2% | [4] -8.45% | [5] 4.8% | [6] -2.75%

O=C(Nc1c(O)[nH]c(=S)[nH]c1=O)c1ccccn1
inactive: [1] 6.95% | [2] -14.7% | [3] -3.75% | [4] 1.7% | [5] -8.3% | [6] -8.3%

O=NN1CCCS1(=O)=O
inactive: [1] 21.2% | [2] 17.9% | [3] 15.8% | [4] 14.3% | [5] 3.95% | [6] 18.8%

N=C(N)n1cc(/C=N/N=C(N)N)cn1
inactive: [1] -4.4% | [2] -4.35% | [3] -0.15% | [4] 0.1% | [5] -8.3% | [6] 5.8%

CC(Br)[N+](=O)[O-] (stereo unspecified)
inactive: [1] 28.8% | [2] 4.9% | [3] 5.4% | [4] 13.8% | [5] -8.7% | [6] 5.35%

O=C(Nc1ccccc1)Nc1ccc(N(CCCl)CCCl)cc1
inactive: [1] 21.8% | [2] 18.6% | [3] 10.8% | [4] 13.5% | [5] 13.7% | [6] 31.8%

CNc1cccc2ccccc12
inactive: [1] -3.3% | [2] -14.1% | [3] -54.5% | [4] -36.5% | [5] -28.6% | [6] -0.35%

CCC(OC(=O)C1C(C=C(C)C)C1(C)C)c1cc2c(cc1Cl)OCO2 (stereo unspecified)
inactive: [1] -8.05% | [2] -19.1% | [3] -7.3% | [4] -13.3% | [5] -10.7% | [6] -20.8%

CC(CN1NC12CCCC2)N1NC12CCCC2 (stereo unspecified)
inactive: [1] 0.95% | [2] -1.85% | [3] 29.2% | [4] 24.4% | [5] 15.6% | [6] -35.5%

CN1CCN[C@@H]2CCCC[C@@H]21
inactive: [1] 11.2% | [2] -5% | [3] -10.2% | [4] -7.8% | [5] 5.65% | [6] -11.6%

O=[N+]([O-])C1(Cl)CCC(Cl)([N+](=O)[O-])CC1 (stereo unspecified)
inactive: [1] 5.85% | [2] -6.2% | [3] -2.1% | [4] -23.4% | [5] -14.6% | [6] -18.3%

CCCCCCNC(=O)CBr
inactive: [1] 34.6% | [2] 4.55% | [3] 14.6% | [4] 3.4% | [5] 16.8% | [6] 30%

CC([NH-])C[NH-].CC([NH-])C[NH-].[Cl-].[Cl-].[Co+3].[O-][Cl+3]([O-])([O-])O (stereo unspecified)
inactive: [1] 37.5% | [2] 12.6% | [3] 40.5% | [4] 25.6% | [5] 16.9% | [6] 1.6%

CC(C)(C)C(=O)CP(=O)(O)O (tested in a mixture with another compound)
inactive: [1] 24.1% | [2] -4.45% | [3] 1.5% | [4] 14.7% | [5] 10.2% | [6] 15.3%

[CH3][Sn]([CH3])([n]1cnc(N)nc1=O)[n]1cnc(N)nc1=O
inactive: [1] 4.75% | [2] 0% | [3] -10.3% | [4] -1.45% | [5] -2.55% | [6] -60.4%

NC(=O)CCl
inactive: [1] 6% | [2] -0.8% | [3] -2.6% | [4] -1.45% | [5] 12.4% | [6] -12.9%

CCOC(=O)C(Cc1ccc(N(CCCl)CCCl)cc1)NC(=O)C(Cc1ccccc1)NC(=O)C(NC(=O)CNC(=O)C1CCCN1)C(C)C (stereo unspecified) (H-PGVF[ξPhe(4-N(CH2CH2Cl)2)]-OEt; configuration not given here)
inactive: [1] -4.6% | [2] 11.8% | [3] 20.3% | [4] 3.35% | [5] 6.1% | [6] 29.6%
